Test system: Caenorhabditis elegans L1 (N2)
Assay: survival and reproduction score of C. elegans L1 (0: 0-10 living worms, 1: 11-20, 2: 21-50, 3: >50, 4: overgrown) (score 0-4); higher = more worms, less nematicidal, active = 1 or less; extreme values may be limits of the assay
Details: 60 µM; 6 days; temperature: 20 °C
Outline: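 Each 96-well well received about 20 synchronized N2 L1 worms of C. elegans, E. coli HB101 and liquid NGM, plus compound pinned to 60 µM final (0.6% v/v DMSO). Sealed plates were incubated with shaking at 200 rpm, 20 °C, for 6 days. Survival and reproduction were rated under a dissection microscope as an ordinal score of living worms per well, averaged across biological replicates. The scale spanned 0 (0–10 worms) to 4 (overgrown, starved), and there were two replicates.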

SMILES | survival and reproduction score
Cc1ncc2c(c1-c1noc(-c3ccccc3)n1)CCC2 | 4 (inactive)
O=C(Nc1ccccc1-c1nc(-c2cccnc2)no1)c1ccccc1Cl | 4 (inactive)
COc1ccc(-c2noc(COc3ccccc3Cl)n2)cc1 | 4 (inactive)
COc1cccc(NC(=O)CSc2nnc(-c3ccc(Br)cc3)o2)c1 | 4 (inactive)
Ic1ccc(CSc2nnc(-c3ccccc3)o2)cc1 | 4 (inactive)
COc1ccccc1CC(=O)Nc1ccc(-c2noc(-c3ccc(Cl)cc3)n2)cc1 | 4 (inactive)
Cc1ccc(-c2nnc(SCC(=O)Nc3cc(C)c(C)cc3Br)o2)cc1 | 4 (inactive)
Cc1cccc(C)c1NC(=O)CSc1nnc(-c2ccncc2)o1 | 4 (inactive)
Cc1cc(OC(C)c2nc(-c3ccccn3)no2)ccc1Cl (centres undefined) | 2 (inactive)
COc1ccc(-c2noc(-c3ccccc3C(=O)Nc3cccc(C)c3C)n2)cc1 | 4 (inactive)
Cc1ccc(-c2nnc(SCc3ccccc3C#N)o2)cc1 | 4 (inactive)
Clc1ccc(-c2nc(-c3ccc4c(c3)OCO4)no2)cc1 | 4 (inactive)
CCOc1ccc(-c2nc(-c3ccccc3C)no2)cc1 | 4 (inactive)
COc1cccc(-c2noc(CSc3ccccc3)n2)c1 | 4 (inactive)
COc1ccc(OC(C)c2nc(-c3ccccn3)no2)cc1 (centres undefined) | 4 (inactive)
Cc1ccc(SCc2nc(-c3ccccc3)no2)cc1 | 4 (inactive)
COc1ccc(-c2noc(-c3ccc(C)cc3)n2)cc1 | 3 (inactive)
O=C(CSc1nnc(-c2ccc(Cl)cc2)o1)NC1CCCCC1 | 4 (inactive)
COc1nc(-c2ccc(Cl)cc2)ccc1-c1noc(-c2ccncc2)n1 | 4 (inactive)

— the supplement of paper PMC11219838
